# According to article PMC11062922 (Nature Chemical Biology, 2023):
# Like-named read-outs stand apart in the source and are kept apart here.
# How the values were obtained:
# [1] = test system: IKBKE; conditions: read-out: apparent Kd, n = 1
# [2] = test system: NUAK1; conditions: read-out: apparent Kd, n = 1
# [3] = compound concentrations:100 nM and 1000 nM (sheet 'Lestaurtinib' of Supplementary Table 1),run:Lestaurtinib_02364_R2,Plate:MR002
# [4] = compound concentrations:100 nM and 1000 nM (sheet 'Lestaurtinib' of Supplementary Table 1),run:Lestaurtinib_02364_R3,Plate:MR002
# [5] = compound concentrations:100 nM and 1000 nM (sheet 'Lestaurtinib' of Supplementary Table 1),run:Lestaurtinib_02367_R1,Plate:MR003
# [6] = compound concentrations:100 nM and 1000 nM (sheet 'Lestaurtinib' of Supplementary Table 1),run:Lestaurtinib_02381_R1,Plate:MR004
# [7] = compound concentrations:100 nM and 1000 nM (sheet 'Lestaurtinib' of Supplementary Table 1),run:Lestaurtinib_02437_R1,Plate:MR007
# [8] = compound concentrations:100 nM and 1000 nM (sheet 'Lestaurtinib' of Supplementary Table 1),run:Lestaurtinib_02437_R2,Plate:MR007
# [9] = compound concentrations:100 nM and 1000 nM (sheet 'Lestaurtinib' of Supplementary Table 1),run:Lestaurtinib_02438_R1,Plate:MR008
# [10] = compound concentrations:100 nM and 1000 nM (sheet 'Lestaurtinib' of Supplementary Table 1),run:Lestaurtinib_02438_R2,Plate:MR008
# [11] = compound concentrations:100 nM and 1000 nM (sheet 'Lestaurtinib' of Supplementary Table 1),run:Lestaurtinib_02443_R2,Plate:MR009
# [12] = compound concentrations:100 nM and 1000 nM (sheet 'Lestaurtinib' of Supplementary Table 1),run:Lestaurtinib_02482_R1,Plate:MR011
# [13] = compound concentrations:100 nM and 1000 nM (sheet 'Lestaurtinib' of Supplementary Table 1),run:Lestaurtinib_02482_R3,Plate:MR011
# [14] = compound concentrations:100 nM and 1000 nM (sheet 'Lestaurtinib' of Supplementary Table 1),run:Lestaurtinib_02487_R2,Plate:MR012
substance,measurement,setting,value
Lestaurtinib,potency estimated from few doses,"[1]; compound concentrations:100 nM and 1000 nM (sheet 'Lestaurtinib' of Supplementary Table 1),run:Lestaurtinib_02364_R1,Plate:MR002",769 nM
same,potency estimated from few doses,[1]; [3],896 nM
same,potency estimated from few doses,[1]; [4],647 nM
same,potency estimated from few doses,[1]; [5],711 nM
same,potency estimated from few doses,"[1]; compound concentrations:100 nM and 1000 nM (sheet 'Lestaurtinib' of Supplementary Table 1),run:Lestaurtinib_02367_R2,Plate:MR003",972 nM
same,potency estimated from few doses,[1]; [6],695 nM
same,potency estimated from few doses,"[1]; compound concentrations:100 nM and 1000 nM (sheet 'Lestaurtinib' of Supplementary Table 1),run:Lestaurtinib_02381_R2,Plate:MR004",551 nM
same,potency estimated from few doses,"[1]; compound concentrations:100 nM and 1000 nM (sheet 'Lestaurtinib' of Supplementary Table 1),run:Lestaurtinib_02381_R3,Plate:MR004",713 nM
same,potency estimated from few doses,"[1]; compound concentrations:100 nM and 1000 nM (sheet 'Lestaurtinib' of Supplementary Table 1),run:Lestaurtinib_02407_R3,Plate:MR005",883 nM
same,potency estimated from few doses,"[1]; compound concentrations:100 nM and 1000 nM (sheet 'Lestaurtinib' of Supplementary Table 1),run:Lestaurtinib_02422_R3,Plate:MR006",976 nM
same,potency estimated from few doses,[1]; [7],554 nM
same,potency estimated from few doses,[1]; [8],807 nM
same,potency estimated from few doses,"[1]; compound concentrations:100 nM and 1000 nM (sheet 'Lestaurtinib' of Supplementary Table 1),run:Lestaurtinib_02437_R3,Plate:MR007",71.2 nM
same,potency estimated from few doses,[1]; [9],861 nM
same,potency estimated from few doses,[1]; [10],834 nM
same,potency estimated from few doses,"[1]; compound concentrations:100 nM and 1000 nM (sheet 'Lestaurtinib' of Supplementary Table 1),run:Lestaurtinib_02443_R1,Plate:MR009",745 nM
same,potency estimated from few doses,[1]; [11],713 nM
same,potency estimated from few doses,[1]; [12],1130 nM
same,potency estimated from few doses,[1]; [13],627 nM
same,potency estimated from few doses,[1]; [14],1150 nM
same,potency estimated from few doses,"[1]; compound concentrations:100 nM and 1000 nM (sheet 'Lestaurtinib' of Supplementary Table 1),run:Lestaurtinib_02487_R3,Plate:MR012",756 nM
same,potency estimated from few doses,"[1]; compound concentrations:100 nM and 1000 nM (sheet 'Lestaurtinib' of Supplementary Table 1),run:Lestaurtinib_02496_R1,Plate:MR013",710 nM
same,potency estimated from few doses,"[1]; compound concentrations:100 nM and 1000 nM (sheet 'Lestaurtinib' of Supplementary Table 1),run:Lestaurtinib_02496_R2,Plate:MR013",695 nM
same,potency estimated from few doses,"[1]; compound concentrations:100 nM and 1000 nM (sheet 'Lestaurtinib' of Supplementary Table 1),run:Lestaurtinib_02566_R1,Plate:MR014",877 nM
same,potency estimated from few doses,"[1]; compound concentrations:100 nM and 1000 nM (sheet 'Lestaurtinib' of Supplementary Table 1),run:Lestaurtinib_02572_R1,Plate:MR015",756 nM
same,potency estimated from few doses,"[1]; compound concentrations:100 nM and 1000 nM (sheet 'Lestaurtinib' of Supplementary Table 1),run:Lestaurtinib_02572_R2,Plate:MR015",857 nM
same,potency estimated from few doses,"[1]; compound concentrations:100 nM and 1000 nM (sheet 'Lestaurtinib' of Supplementary Table 1),run:Lestaurtinib_02572_R3,Plate:MR015",855 nM
same,potency estimated from few doses,"[1]; compound concentrations:100 nM and 1000 nM (sheet 'Lestaurtinib' of Supplementary Table 1),run:Lestaurtinib_02577_R1,Plate:MR016",799 nM
same,potency estimated from few doses,"[1]; compound concentrations:100 nM and 1000 nM (sheet 'Lestaurtinib' of Supplementary Table 1),run:Lestaurtinib_02577_R2,Plate:MR016",785 nM
same,potency estimated from few doses,"[1]; compound concentrations:100 nM and 1000 nM (sheet 'Lestaurtinib' of Supplementary Table 1),run:Lestaurtinib_02577_R3,Plate:MR016",713 nM
same,potency estimated from few doses,"[1]; compound concentrations:100 nM and 1000 nM (sheet 'Lestaurtinib' of Supplementary Table 1),run:Lestaurtinib_02584_R2,Plate:MR017",744 nM
same,potency estimated from few doses,"[1]; compound concentrations:100 nM and 1000 nM (sheet 'Lestaurtinib' of Supplementary Table 1),run:Lestaurtinib_02584_R3,Plate:MR017",935 nM
same,potency estimated from few doses,"[1]; compound concentrations:100 nM and 1000 nM (sheet 'Lestaurtinib' of Supplementary Table 1),run:Lestaurtinib_02601_R3,Plate:MR018",796 nM
same,potency estimated from few doses,"[1]; compound concentrations:100 nM and 1000 nM (sheet 'Lestaurtinib' of Supplementary Table 1),run:Lestaurtinib_02606_R1,Plate:MR019",995 nM
same,potency estimated from few doses,"[1]; compound concentrations:100 nM and 1000 nM (sheet 'Lestaurtinib' of Supplementary Table 1),run:Lestaurtinib_02624_R2,Plate:MR020",729 nM
same,potency estimated from few doses,"[1]; compound concentrations:100 nM and 1000 nM (sheet 'Lestaurtinib' of Supplementary Table 1),run:Lestaurtinib_02624_R3,Plate:MR020",787 nM
same,potency estimated from few doses,"[1]; compound concentrations:100 nM and 1000 nM (sheet 'Lestaurtinib' of Supplementary Table 1),run:Lestaurtinib_02724_R1,Plate:MR021",731 nM
same,potency estimated from few doses,"[1]; compound concentrations:100 nM and 1000 nM (sheet 'Lestaurtinib' of Supplementary Table 1),run:Lestaurtinib_02724_R2,Plate:MR021",809 nM
same,potency estimated from few doses,"[1]; compound concentrations:100 nM and 1000 nM (sheet 'Lestaurtinib' of Supplementary Table 1),run:Lestaurtinib_02724_R3,Plate:MR021",582 nM
same,potency estimated from few doses,"[1]; compound concentrations:100 nM and 1000 nM (sheet 'Lestaurtinib' of Supplementary Table 1),run:Lestaurtinib_02741_R1,Plate:MR023",782 nM
same,potency estimated from few doses,"[1]; compound concentrations:100 nM and 1000 nM (sheet 'Lestaurtinib' of Supplementary Table 1),run:Lestaurtinib_02741_R2,Plate:MR023",810 nM
same,potency estimated from few doses,"[1]; compound concentrations:100 nM and 1000 nM (sheet 'Lestaurtinib' of Supplementary Table 1),run:Lestaurtinib_02741_R3,Plate:MR023",965 nM
same,potency estimated from few doses,"[1]; compound concentrations:100 nM and 1000 nM (sheet 'Lestaurtinib' of Supplementary Table 1),run:Lestaurtinib_02748_R1,Plate:MR024",505 nM
same,potency estimated from few doses,"[1]; compound concentrations:100 nM and 1000 nM (sheet 'Lestaurtinib' of Supplementary Table 1),run:Lestaurtinib_02748_R3,Plate:MR024",810 nM
same,potency estimated from few doses,"[1]; compound concentrations:100 nM and 1000 nM (sheet 'Lestaurtinib' of Supplementary Table 1),run:Lestaurtinib_02752_R1,Plate:MR025",783 nM
same,potency estimated from few doses,"[1]; compound concentrations:100 nM and 1000 nM (sheet 'Lestaurtinib' of Supplementary Table 1),run:Lestaurtinib_02752_R2,Plate:MR025",786 nM
same,potency estimated from few doses,"[1]; compound concentrations:100 nM and 1000 nM (sheet 'Lestaurtinib' of Supplementary Table 1),run:Lestaurtinib_02752_R3,Plate:MR025",596 nM
same,potency estimated from few doses,"[1]; compound concentrations:100 nM and 1000 nM (sheet 'Lestaurtinib' of Supplementary Table 1),run:Lestaurtinib_02765_R1,Plate:MR026",860 nM
same,potency estimated from few doses,"[1]; compound concentrations:100 nM and 1000 nM (sheet 'Lestaurtinib' of Supplementary Table 1),run:Lestaurtinib_02765_R3,Plate:MR026",731 nM
same,potency estimated from few doses,"[1]; compound concentrations:100 nM and 1000 nM (sheet 'Lestaurtinib' of Supplementary Table 1),run:Lestaurtinib_02768_R1,Plate:MR028",686 nM
same,potency estimated from few doses,"[1]; compound concentrations:100 nM and 1000 nM (sheet 'Lestaurtinib' of Supplementary Table 1),run:Lestaurtinib_02768_R2,Plate:MR028",820 nM
same,potency estimated from few doses,"[1]; compound concentrations:100 nM and 1000 nM (sheet 'Lestaurtinib' of Supplementary Table 1),run:Lestaurtinib_02768_R3,Plate:MR028",628 nM
same,potency estimated from few doses,"[1]; compound concentrations:100 nM and 1000 nM (sheet 'Lestaurtinib' of Supplementary Table 1),run:Lestaurtinib_02795_R1,Plate:MR022",874 nM
same,potency estimated from few doses,"[1]; compound concentrations:100 nM and 1000 nM (sheet 'Lestaurtinib' of Supplementary Table 1),run:Lestaurtinib_02795_R3,Plate:MR022",1210 nM
same,potency estimated from few doses,"[1]; compound concentrations:100 nM and 1000 nM (sheet 'Lestaurtinib' of Supplementary Table 1),run:Lestaurtinib_02802_R3,Plate:MR029",831 nM
same,potency estimated from few doses,"[1]; compound concentrations:100 nM and 1000 nM (sheet 'Lestaurtinib' of Supplementary Table 1),run:Lestaurtinib_02896_R1,Plate:MR030",749 nM
same,potency estimated from few doses,"[1]; compound concentrations:100 nM and 1000 nM (sheet 'Lestaurtinib' of Supplementary Table 1),run:Lestaurtinib_02896_R3,Plate:MR030",608 nM
same,potency estimated from few doses,"[1]; compound concentrations:100 nM and 1000 nM (sheet 'Lestaurtinib' of Supplementary Table 1),run:Lestaurtinib_03172_R2,Plate:MR031",814 nM
same,potency estimated from few doses,"[1]; compound concentrations:100 nM and 1000 nM (sheet 'Lestaurtinib' of Supplementary Table 1),run:Lestaurtinib_03172_R3,Plate:MR031",662 nM
same,potency estimated from few doses,"[1]; compound concentrations:100 nM and 1000 nM (sheet 'Lestaurtinib' of Supplementary Table 1),run:Lestaurtinib_03252_R1,Plate:MR032",804 nM
same,potency estimated from few doses,"[1]; compound concentrations:100 nM and 1000 nM (sheet 'Lestaurtinib' of Supplementary Table 1),run:Lestaurtinib_03260_R1,Plate:MR033",1210 nM
same,potency estimated from few doses,"[1]; compound concentrations:100 nM and 1000 nM (sheet 'Lestaurtinib' of Supplementary Table 1),run:Lestaurtinib_03260_R3,Plate:MR033",943 nM
same,potency estimated from few doses,"[2]; compound concentrations:100 nM and 1000 nM (sheet 'Lestaurtinib' of Supplementary Table 1),run:Lestaurtinib_02339_R1,Plate:MR001",94.5 nM
same,potency estimated from few doses,"[2]; compound concentrations:100 nM and 1000 nM (sheet 'Lestaurtinib' of Supplementary Table 1),run:Lestaurtinib_02339_R2,Plate:MR001",55.6 nM
same,potency estimated from few doses,[2]; [3],62.3 nM
same,potency estimated from few doses,[2]; [4],66.1 nM
same,potency estimated from few doses,[2]; [5],51.3 nM
same,potency estimated from few doses,"[2]; compound concentrations:100 nM and 1000 nM (sheet 'Lestaurtinib' of Supplementary Table 1),run:Lestaurtinib_02367_R3,Plate:MR003",78 nM
same,potency estimated from few doses,[2]; [6],85.9 nM
same,potency estimated from few doses,"[2]; compound concentrations:100 nM and 1000 nM (sheet 'Lestaurtinib' of Supplementary Table 1),run:Lestaurtinib_02407_R1,Plate:MR005",124 nM
same,potency estimated from few doses,"[2]; compound concentrations:100 nM and 1000 nM (sheet 'Lestaurtinib' of Supplementary Table 1),run:Lestaurtinib_02407_R2,Plate:MR005",200 nM
same,potency estimated from few doses,"[2]; compound concentrations:100 nM and 1000 nM (sheet 'Lestaurtinib' of Supplementary Table 1),run:Lestaurtinib_02422_R1,Plate:MR006",69.5 nM
same,potency estimated from few doses,[2]; [7],89.8 nM
same,potency estimated from few doses,[2]; [8],113 nM
same,potency estimated from few doses,[2]; [9],94.3 nM
same,potency estimated from few doses,[2]; [10],82.5 nM
same,potency estimated from few doses,[2]; [11],163 nM
same,potency estimated from few doses,"[2]; compound concentrations:100 nM and 1000 nM (sheet 'Lestaurtinib' of Supplementary Table 1),run:Lestaurtinib_02473_R1,Plate:MR010",93 nM
same,potency estimated from few doses,"[2]; compound concentrations:100 nM and 1000 nM (sheet 'Lestaurtinib' of Supplementary Table 1),run:Lestaurtinib_02473_R2,Plate:MR010",56.8 nM
same,potency estimated from few doses,[2]; [12],115 nM
same,potency estimated from few doses,"[2]; compound concentrations:100 nM and 1000 nM (sheet 'Lestaurtinib' of Supplementary Table 1),run:Lestaurtinib_02482_R2,Plate:MR011",74.4 nM
same,potency estimated from few doses,[2]; [13],87.3 nM
same,potency estimated from few doses,"[2]; compound concentrations:100 nM and 1000 nM (sheet 'Lestaurtinib' of Supplementary Table 1),run:Lestaurtinib_02487_R1,Plate:MR012",60.4 nM
same,potency estimated from few doses,[2]; [14],99.7 nM
